Assay outcomes deposited in PubChem by several laboratories.
CR mimetic SO – lowers age-related superoxide in aged yeast cells; actives 0.18% (n = 330,000); superoxide response (% of plate mean), % at 10 µM; S. cerevisiae aged cells, superoxide DHE fluorescence; active compounds read low;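 active = superoxide response under a set limit, about three screen SD below normal, cut at about 65% in these data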;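 note: yeast aged for seven days with compound at 30 °C before DHE staining; 100% = average MFI of all compound-treated wells on the plate with controls excluded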
FAS TE block – blocks the thioesterase domain of human fatty acid synthase; P49327; recombinant FAS-TE, OMFH fluorogenic substrate, fluorescence endpoint; inhibition, % at 15 µM; actives 0.67% (n = 360,000); AID 602261;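 active = compounds whose normalised, plate-corrected inhibition of enzyme fluorescence in the single-dose primary screen is 50% or more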;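 note: 0% = DMSO with enzyme and 100% = substrate without enzyme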
aDG glyco up – increases alpha dystroglycan glycosylation; Pro5-aDG cells, alpha-DG glycosylation AlphaScreen (IIH6); 0% Pro5, 100% B10-LARGE cell signal; actives 0.22% (n = 360,000); AID 624168; activation, % at 10 µM;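 active = activation of at least 8% versus controls, or a plate z-score of at least 8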;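 note: Pro5 are CHO cells carrying HIG-tagged alpha-DG that lacks glycosylation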
MPTP block – permeability transition pore inhibition; inhibition, % at 10 µM; actives 1.4% (n = 360,000); AID 602449; isolated mouse mitochondria, Ca2+ swelling absorbance, 30 min;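 active = inhibition of 50% or more, scaled per plate between neutral and stimulator controls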;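 note: 0% = DMSO wells given calcium and 100% = 1 mM EGTA wells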
Mot1-301 SUMO – inhibitors of SUMOylation pathway: yeast Mot1-301 growth rescue | S. cerevisiae Mot1-301 growth rescue, ATP luminescence, 38.5C; percent above DMSO median, 100 means doubled | growth rescue, % at 18.8 µM | actives 1% (n = 320,000) | AID 2716;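 active = every valid replicate shows activation above 250% relative to neutral control wells; inactive = the rest, any valid replicate at or below 250%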;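 note: OY570 slx delta 5 strain wells were the positive control but not used for scaling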
H9c2 protect – modulators protecting cardiomyocytes from myocardial damage; H9c2 cardiomyocytes, H2O2 injury protection, ATPLite, 2 h; protection from H2O2 cell death, % at 20 µM; actives 0.63% (n = 360,000); AID 588492;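 active = compounds giving at least 50% protection of heart cells from peroxide-induced death in the single-dose screen, raw or plate-pattern-corrected value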;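 note: 0% = DMSO wells with peroxide and 100% = DMSO wells without peroxide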
MPTP counter – membrane potential counter-screen of mitochondrial pore inhibitors; inhibition, % at 10 µM; shares compounds with MPTP block; isolated mitochondria, Rhodamine 123 fluorescence; actives 78% (n = 5,000); in the data active = inhibition above about 22%;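 note: 0% = DMSO vehicle and 100% = positive control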
MPTP swell DR – dose response confirmation of mitochondrial permeability transition pore inhibitors. shares compounds with MPTP block. isolated mitochondria swelling, absorbance. IC50, µM. actives 58% (n = 780). AID 651561; in the data active = IC50 below about 20 µM
MPTP cs DR – counter-screen for mitochondrial permeability transition pore inhibitors, dose response | isolated mitochondria counterscreen, fluorescence read-out | shares compounds with MPTP block | actives 49% (n = 780) | IC50, µM; in the data active = IC50 below about 80 µM
Numbers without * were called inactive. The list is not random: actives were taken first. Their share in the collection is about 3.8%.

Screening CCCCCCC1CC(=CN(C)C)C(=O)O1 (stereo not given) returned FAS TE block -4, aDG glyco up 0, MPTP block 0 and H9c2 protect -3.
`Cc1c(Cl)cccc1-n1cnc(=O)c2ccccc21` gave CR mimetic SO 89, FAS TE block -4, aDG glyco up 0, MPTP block 2, Mot1-301 SUMO -5 and H9c2 protect 5.
For O=C(Nc1cc(Cl)cc(Cl)c1)c1coc(=O)c(Br)c1 the results were CR mimetic SO 97, FAS TE block 7, aDG glyco up 0, MPTP block 81*, Mot1-301 SUMO -8, H9c2 protect -4 and MPTP counter 87*.
For COc1ccc(C)cc1Nc1n[n+](-c2ccccc2)c(-c2ccc(N(C)C)cc2)s1 the results were CR mimetic SO 104, FAS TE block -126, aDG glyco up 0, MPTP block 89*, Mot1-301 SUMO -15, H9c2 protect -10 and MPTP counter 100*.
For O=C(NCc1ccccn1)Nc1cc(Cl)cc(Cl)c1 the results were CR mimetic SO 102, FAS TE block 6, aDG glyco up 0, MPTP block 83*, Mot1-301 SUMO -15, H9c2 protect -7 and MPTP counter 100*.
Screening Cn1nc(-c2ccc(Cl)cc2)cc1NC(=O)Nc1ccccc1 returned CR mimetic SO 94, FAS TE block 4, aDG glyco up 0, MPTP block 70*, Mot1-301 SUMO 9, H9c2 protect -1 and MPTP counter 69*.
`O=CNc1cc(-c2ccccc2)cn2c(-c3ccc(F)c(Cl)c3)cnc12` gave FAS TE block 14, aDG glyco up 0, MPTP block 0 and H9c2 protect 6.
For COCCCNC(=O)c1c(N)n(/N=C/c2cccnc2)c2nc3ccccc3nc12 the results were CR mimetic SO 113, FAS TE block -4, aDG glyco up -1, MPTP block active, H9c2 protect 47 and MPTP counter -2.
`Oc1ccccc1C1CC(c2cccs2)=NC(c2cccc(Br)c2)N1` (stereo not given) gave CR mimetic SO 83, FAS TE block 24, aDG glyco up 0, MPTP block 84*, Mot1-301 SUMO 593, H9c2 protect -13 and MPTP counter 97*.
`O=c1[nH]c(SCCc2ccccc2)nc2c1CCC2` gave FAS TE block -7, aDG glyco up 0, MPTP block -1 and H9c2 protect 12.
`Cc1cc(C)cc(CSc2ccc(S(=O)(=O)N3CCCC3)cn2)c1` gave CR mimetic SO 93, FAS TE block 27, aDG glyco up 0, MPTP block -2, Mot1-301 SUMO 23 and H9c2 protect -16.
Screening CC(C)(C)c1ccc(C(O)c2ncc(-c3ccc(F)cc3)[nH]2)cc1 (stereo not given) returned FAS TE block 38, aDG glyco up 0, MPTP block 5 and H9c2 protect -6.
For CCOC(=O)CCc1c(C)nc(-n2[nH]c(C)c(CCO)c2=O)[nH]c1=O the results were CR mimetic SO 103, FAS TE block -2, aDG glyco up 0, MPTP block 0, Mot1-301 SUMO -10 and H9c2 protect 4.
`CCOc1ccc2nc(N3C(=O)/C(=C/c4ccc(Cl)cc4)NC3=S)sc2c1` gave FAS TE block 17, aDG glyco up 0, MPTP block 92*, H9c2 protect -14 and MPTP counter 5.
C=C[C@]12CC[C@H](OC(C)=O)CC1=CCC1C2CC[C@@]2(C)C1CCC21OCCO1 (stereo not given in full) was read as FAS TE block 33, aDG glyco up 0, MPTP block 0 and H9c2 protect -10.
For CN(CC(=O)Nc1ccc(F)cc1)C(=O)CSc1nc2ncc(Cl)cc2[nH]1 the results were CR mimetic SO 103, FAS TE block -6, aDG glyco up 0, MPTP block -2, Mot1-301 SUMO 7 and H9c2 protect 8.
CCOC(=O)c1[nH]c2ccc(F)cc2c1NC(=O)Nc1ccccc1OC was read as CR mimetic SO 94, FAS TE block -3, aDG glyco up 0, MPTP block 1, Mot1-301 SUMO -1 and H9c2 protect 1.
Screening CN(CC(=O)Nc1ccc(Cl)c(C(F)(F)F)c1)C(=O)CCc1nc2ccccc2c(=O)[nH]1 returned CR mimetic SO 106, FAS TE block -5, aDG glyco up 0, MPTP block -2, Mot1-301 SUMO 11 and H9c2 protect 49.
O=[N+]([O-])c1cc(Cl)cc(/C=N/NC(=S)Nc2ccc(S(=O)(=O)N3CCOCC3)cc2)c1O was read as CR mimetic SO 109, FAS TE block 28, aDG glyco up 0, MPTP block 72*, Mot1-301 SUMO -5, H9c2 protect 24 and MPTP counter 26*.
CC1Nc2ccc(C(=O)NC3CCCCC3)cc2NC1=O (stereo not given) was read as CR mimetic SO 101, FAS TE block -18, aDG glyco up 0, MPTP block 0, Mot1-301 SUMO -8 and H9c2 protect 0.
Screening Cc1c(Cl)cccc1NC(=S)NCC1COc2ccccc2O1 (stereo not given) returned CR mimetic SO 116, FAS TE block 19, aDG glyco up 0, MPTP block 63*, Mot1-301 SUMO -12, H9c2 protect -17 and MPTP counter 93*.
Screening CCC(=O)c1ccc(OCc2ccc(C(=O)c3ccccc3)cc2)cc1 returned CR mimetic SO 97, FAS TE block 24, aDG glyco up 2, MPTP block 101*, Mot1-301 SUMO -18, H9c2 protect -17 and MPTP counter 104*.
`CC1CCc2c(sc3nc(CSc4n[nH]c(N)n4)[nH]c(=O)c23)C1` (stereo not given) gave CR mimetic SO 114, FAS TE block 6, aDG glyco up 0, MPTP block -2, Mot1-301 SUMO 9 and H9c2 protect -9.
For Cc1ccc(S(=O)(=O)Nc2ccc(NC(=O)Nc3cccc(C(F)(F)F)c3)cc2)cc1 the results were CR mimetic SO 105, FAS TE block 34, aDG glyco up 5, MPTP block 98*, Mot1-301 SUMO 12, H9c2 protect -21 and MPTP counter 61*.
